Hits are enriched below; roughly 4.3% of the tested compounds scored in any of these assays.
FAS TE block: blocks the thioesterase domain of human fatty acid synthase. P49327. recombinant FAS-TE, OMFH fluorogenic substrate, fluorescence endpoint. inhibition, % at 15 µM. 0.67% of 360,000 active;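 active = compounds whose normalised, plate-corrected inhibition of enzyme fluorescence in the single-dose primary screen is 50% or more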;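 note: 0% = DMSO with enzyme and 100% = substrate without enzyme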
ADAM17 inh: inhibits human ADAM17. AID 720648. recombinant ADAM17, EDANS/DABCYL FRET peptide cleavage. P78536. 0.83% of 370,000 active. inhibition, % at 6.95 µM;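 active = inhibition above the mean of compounds lying between control limits plus 3 SD, set per campaign, cut at about 8.5% in these data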;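 note: 0% = DMSO-only wells as the low control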
GRIN3A LBD mod: NR3A (human) ligand-binding domain modulation; NR3A LBD differential scanning fluorimetry, Tm shift; 0% = protein alone, 100% = glycine-bound protein; Tm shift relative to glycine control, % at 25 µM; 2.5% of 340,000 active; AID 1259313;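 active = melting temperature shift of at least 10% of the positive control shift, at one fixed dose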
HGIII-sPLA2 inh: Inhibits HGIII-sPLA2 liposome hydrolysis, primary screen; Q9NZ20; QFRET BODIPY PC-A2 liposome hydrolysis, fluorescence; inhibition, % at 12.2 µM; 0.56% of 370,000 active; AID 743126;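 active = inhibition above mean plus 3 SD of compounds lying within the high and low control bounds, cut at about 19% in these data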;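 note: 0% = median of test compound wells and 100% = no enzyme DMSO wells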
ADAM10 inh: ADAM10 inhibition, QFRET primary screen. O14672. recombinant ADAM10, EDANS/DABCYL FRET peptide cleavage, 3 h. inhibition, % at 7 µM. 0.62% of 370,000 active;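 active = inhibition above a per-campaign cutoff equal to the mean of compounds falling between control-based bounds plus 3 SD, cut at about 20% in these data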;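 note: 0% = DMSO wells while the 100% control is not disclosed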
FAS-TE inh conf: FAS thioesterase (human) inhibition, confirmation; AID 624325; inhibition, % at 15 µM; recombinant FAS-TE, OMFH fluorogenic substrate, fluorescence; 45% of 2,300 active; shares compounds with FAS TE block;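 active = compounds inhibiting the enzyme by at least 50% at 15 µM in any one of the replicates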;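 note: 0% = enzyme with DMSO only and 100% = wells lacking enzyme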
Numbers without * were called inactive.

For CCCC1NC(=O)c2cc3ccccc3cc2-n2c1nc1cc(Cl)ccc1c2=O (configuration not stated) the results were FAS TE block 73*, ADAM17 inh 0, HGIII-sPLA2 inh 1, ADAM10 inh 4 and FAS-TE inh conf 35.
`CC(NC(=O)c1ccc([N+](=O)[O-])cc1Cl)C1CC2CCC1C2` (configuration not stated) gave FAS TE block 57*, ADAM17 inh 4, GRIN3A LBD mod -1, HGIII-sPLA2 inh 19, ADAM10 inh 12 and FAS-TE inh conf 66*.
`COc1ccc(-n2c(SCc3ccc([N+](=O)[O-])cc3)nnc2-c2ccccc2)cc1` gave FAS TE block 56*, ADAM17 inh 4, GRIN3A LBD mod -3, HGIII-sPLA2 inh -3, ADAM10 inh 2 and FAS-TE inh conf 51*.
COC(=O)C1CN(Cc2cn(Cc3ccc(F)cc3)nn2)CCS(=O)(=O)N1Cc1ccc(F)cc1 (configuration not stated) was read as ADAM17 inh 5, HGIII-sPLA2 inh 3 and ADAM10 inh 11.
`Cc1sc(NC(=O)Cc2ccc3c(c2)OCO3)nc1-c1ccc2c(c1)CCN2C(=O)c1ccccc1F` gave FAS TE block 81*, ADAM17 inh -2, GRIN3A LBD mod -4, HGIII-sPLA2 inh -2, ADAM10 inh 0 and FAS-TE inh conf 14.
`CCOC(=O)CC[C@H]1CC[C@]2(CCCN(C(=O)c3ccno3)C2)O1` gave ADAM17 inh -2, HGIII-sPLA2 inh 9 and ADAM10 inh -2.
O=C1CCC[C@@H]2C[C@@]3(C[C@@H]4CCN1[C@H]24)Nc1cc(Cl)c(Cl)cc1NC3=NCc1ccccc1 was read as FAS TE block 52*, ADAM17 inh -3, GRIN3A LBD mod -2, HGIII-sPLA2 inh 4, ADAM10 inh 3 and FAS-TE inh conf 36.
Screening Cc1nn(-c2ccccn2)c2c1C(c1ccccc1Cl)C1=C(N2)c2ccccc2C1=O (configuration not stated) returned FAS TE block 53*, ADAM17 inh 5, GRIN3A LBD mod -9, HGIII-sPLA2 inh 0, ADAM10 inh 2 and FAS-TE inh conf 3.
Cc1ccc(/C=C/c2ccc(=O)n(Cc3ccc(F)cc3)n2)cc1 was read as FAS TE block 50*, ADAM17 inh -22, GRIN3A LBD mod -8, HGIII-sPLA2 inh -4, ADAM10 inh -65 and FAS-TE inh conf 39*.
CC1CCC/C(=N\NS(=O)(=O)c2ccccc2)C1 (configuration not stated) was read as FAS TE block -4, ADAM17 inh -3, GRIN3A LBD mod 1, HGIII-sPLA2 inh -1 and ADAM10 inh 0.
Screening COC(=O)c1cc(C(=O)Nc2nnc(CC(C)C)s2)cc([N+](=O)[O-])c1 returned FAS TE block 51*, ADAM17 inh 2, GRIN3A LBD mod -10, HGIII-sPLA2 inh -1, ADAM10 inh 0 and FAS-TE inh conf 30.
For CCN1C(=O)[C@H]2[C@@H](c3ccc(C)cc3)N3C(=O)N(c4cccc(Br)c4)C(=O)[C@@]3(Cc3ccccc3)[C@H]2C1=O the results were FAS TE block 67*, ADAM17 inh 1, GRIN3A LBD mod -9, HGIII-sPLA2 inh -33, ADAM10 inh 7 and FAS-TE inh conf 25.
Screening CC1(C(=O)Nc2ccc(Cl)c(Cl)c2)CCN1C(=O)CC1CCCC1 (configuration not stated) returned FAS TE block 62*, ADAM17 inh 0, HGIII-sPLA2 inh 0, ADAM10 inh 9 and FAS-TE inh conf 54*.
CN(c1ccccc1)S(=O)(=O)c1cccc(C(=O)Nc2ccc(N3CCOCC3)cc2)c1 was read as FAS TE block 10, ADAM17 inh -4, GRIN3A LBD mod 0, HGIII-sPLA2 inh -8 and ADAM10 inh 6.
`O=C(CSc1nc2cc([N+](=O)[O-])ccc2n1-c1ccccc1)NCc1ccc2c(c1)OCO2` gave FAS TE block 52*, ADAM17 inh 0, GRIN3A LBD mod -13, HGIII-sPLA2 inh -2, ADAM10 inh 2 and FAS-TE inh conf 36.
For N#CCC[C@@H]1CC[C@]2(CCCN(C(=O)C3CCCCC3)C2)O1 the results were ADAM17 inh -4, HGIII-sPLA2 inh 0 and ADAM10 inh -7.
`CN1/C(=C\C(=O)Nc2cccc(Cl)c2)C(C)(C)c2ccccc21` gave FAS TE block 32, ADAM17 inh 1, GRIN3A LBD mod 7, HGIII-sPLA2 inh 13 and ADAM10 inh 1.
`O=C(c1ccc([N+](=O)[O-])cc1)N1CCC(Cc2ccccc2)CC1` gave FAS TE block 59*, ADAM17 inh -1, GRIN3A LBD mod -1, HGIII-sPLA2 inh -3, ADAM10 inh 2 and FAS-TE inh conf 54*.
`O=C(NNS(=O)(=O)c1ccc([N+](=O)[O-])cc1)c1ccc([N+](=O)[O-])cc1` gave FAS TE block 74*, ADAM17 inh -3, GRIN3A LBD mod 1, HGIII-sPLA2 inh 3, ADAM10 inh 3 and FAS-TE inh conf 77*.
CC(=O)OCc1ccc(C2=CC(=O)CC(C)(C)C2=O)cc1 was read as FAS TE block -4, ADAM17 inh -4, HGIII-sPLA2 inh 14 and ADAM10 inh -15.
Screening COc1ccc(C(=O)NCC(=O)OCc2ccc([N+](=O)[O-])cc2)cc1 returned FAS TE block 52*, ADAM17 inh 1, GRIN3A LBD mod -1, HGIII-sPLA2 inh -4, ADAM10 inh 6 and FAS-TE inh conf 27.
For Cn1nc(C(=O)Nc2ccc(-n3cnnn3)cc2)c2ccccc2c1=O the results were FAS TE block -8, ADAM17 inh -1, GRIN3A LBD mod -4, HGIII-sPLA2 inh -5 and ADAM10 inh -3.
Screening CCC1NC(=O)c2cc3ccccc3cc2-n2c1nc1cc(C)cc(C)c1c2=O (configuration not stated) returned FAS TE block -2, ADAM17 inh -5, HGIII-sPLA2 inh 7 and ADAM10 inh -8.
`Nn1cnc2c(c1=O)C1(CCCCC1)Cc1ccccc1-2` gave FAS TE block 1, ADAM17 inh 3, GRIN3A LBD mod 2, HGIII-sPLA2 inh -3 and ADAM10 inh 0.
`Cc1ccc(C(NC(=O)/C=C\c2ccc3c(c2)OCO3)C(=O)Nc2ccc3c(c2)OCO3)cc1` (configuration not stated) gave FAS TE block 55*, ADAM17 inh -4, GRIN3A LBD mod -5, HGIII-sPLA2 inh -5, ADAM10 inh -2 and FAS-TE inh conf 22.
`COc1cccc(OC)c1NC(=O)OCCN1CCCC12CCC(c1ccccc1)CC2` (configuration not stated) gave ADAM17 inh 0, HGIII-sPLA2 inh -7 and ADAM10 inh 5.
For CCCCCC(=O)OCc1ccc(C2=CC(=O)CC(C)(C)C2=O)cc1 the results were FAS TE block 64*, ADAM17 inh -2, HGIII-sPLA2 inh -7, ADAM10 inh -2 and FAS-TE inh conf 56*.
